From the supplement of paper PMC10849652
The full data set covers some 7,900 targets. This sample favours those with a hit. About 0.6% of all pairs of compound and target were hits. A number with no mark means an inactive call.

Tests used:
Assay in all cases: log2 fold change, soluble protein after heating vs DMSO (PISA); higher = thermal stabilisation; K562 cells, 10 uM, 30 min; active = over 0.2 and 3.5 SD of the protein, either way, in both replicates (recomputed)
[1] = compound: C1COCCN1CCN2C3=CC=CC=C3N=C2NC(=O)C4=CC(=CC=C4)[N+](=O)[O-] [IRAK-1-4 Inhibitor I]
Outline: (§1)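 K562 cells at 2×10^6 cells/mL were exposed to 10 μM compound for 30 min, then aliquots were heated for 3 min across 48°C-58°C, pooled, and extracted in PBS containing 0.5% NP-40 at 4°C. The supernatant after 21,000xg for 90 min was taken as soluble protein and measured by TMTpro 16plex LC-MS/MS with channel sums equalised. Thermal stability is reported relative to control samples, with values from duplicates. Fold changes are given on a log2 scale.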

[2] = compound: C=CC(=O)N1CCC[C@@H](n2nc(-c3ccc(Oc4ccccc4)cc3)c3c(N)ncnc32)C1 [ibrutinib]
Outline: as §1

[3] = compound: CC(=O)c1cnc2ccc(-c3cc(Cl)c(O)c(Cl)c3)nc2c1N[C@H]1CC[C@H](CN(C)C)CC1
Outline: as §1

[4] = compound: CC(C)(C)Cn1c(N)nc2ccc(-c3[nH]c(C(C)(C)C)nc3-c3ccc(F)cc3)nc21 [ralimetinib]
Outline: as §1

[5] = compound: CC(C)(O)CC(=O)NCCn1ccc2ncnc(Nc3ccc(Oc4cccc(C(F)(F)F)c4)c(Cl)c3)c21
Outline: as §1

[6] = compound: CC(C)C1=C2N=C(C=C(N2N=C1)NCC3=CC=CC=C3)NCCCCCCN
Outline: as §1

[7] = compound: CC(C)C[C@@H](C=O)NC(=O)[C@H](CC(C)C)NC(=O)[C@H](CC(C)C)NC(=O)OCc1ccccc1
Outline: as §1

[8] = compound: CC(C)N(C[C@H]1O[C@@H](n2cnc3c(N)ncnc32)[C@H](O)[C@@H]1O)[C@H]1C[C@@H](CCc2nc3cc(C(C)(C)C)ccc3[nH]2)C1 [pinometostat]
Outline: as §1

[9] = compound: CC1=C(C(CC(=O)N1)C2=CC=C(C=C2)C(F)(F)F)C(=O)NC3=C(C=C4C(=C3)C=NN4)F
Outline: as §1

[10] = compound: CC1=C(C2=C(C=C1)C(=O)C3=CC=CC=C3N2CCCN)C
Outline: as §1

[11] = compound: CC1=C(C=C(C=C1)NC(=O)C2=CC(=CC=C2)C(C)(C)C#N)NC3=CC4=C(C=C3)N=CN(C4=O)C
Outline: as §1

[12] = compound: CC1=C(C=C(C=C1)NC(=O)C2=CC(=CC=C2)N(C)C)NC(=O)C3=CC=C(C=C3)O
Outline: as §1

[13] = compound: CC1=CC=C(C=C1)SC2=C3C=C(SC3=CN=C2)C(=O)N
Outline: as §1

[14] = compound: CC1=NC(=CC=C1)C2=C(N=C(N2)C(C)(C)C)C3=CC4=NC=CN=C4C=C3
Outline: as §1

[15] = compound: CCCCN(Cc1ccc(C(=O)NO)cc1)C(=O)Nc1ccccc1 [Nexturastat A]
Outline: as §1

[16] = compound: CCCS(=O)(=O)Nc1ccc(F)c(C(=O)c2c[nH]c3ncc(-c4ccc(Cl)cc4)cc23)c1F [vemurafenib]
Outline: as §1

[17] = compound: CCCS(=O)(=O)Nc1ccc(F)c(C(=O)c2c[nH]c3ncc(Cl)cc23)c1F
Outline: as §1

[18] = compound: CCCc1cc(C)[nH]c(=O)c1CNC(=O)c1cc(-c2ccnc(N3CCN(C)CC3)c2)cc2c1cnn2C(C)C
Outline: as §1

[19] = compound: CCN(CC)Cc1ccc2cc(COC(=O)Nc3ccc(C(=O)NO)cc3)ccc2c1 [givinostat]
Outline: as §1

[20] = compound: CCN(CCCOc1ccc2c(Nc3cc(CC(=O)Nc4cccc(F)c4)[nH]n3)ncnc2c1)CCOP(=O)(O)O [barasertib]
Outline: as §1

SLC35A1 (UniProt P78382)
UniProt P78382, sequence (P78382 whole entry, looked up): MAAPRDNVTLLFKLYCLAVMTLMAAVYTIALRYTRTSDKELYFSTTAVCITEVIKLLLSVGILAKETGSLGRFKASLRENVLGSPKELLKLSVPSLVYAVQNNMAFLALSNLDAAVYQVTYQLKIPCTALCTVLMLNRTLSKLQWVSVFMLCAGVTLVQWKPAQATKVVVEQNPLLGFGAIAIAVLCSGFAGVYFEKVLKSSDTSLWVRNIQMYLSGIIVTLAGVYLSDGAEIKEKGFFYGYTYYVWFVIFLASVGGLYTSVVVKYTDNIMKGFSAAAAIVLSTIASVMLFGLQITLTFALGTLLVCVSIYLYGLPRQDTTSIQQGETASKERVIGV
log2 fold change [1]: -0.057
log2 fold change [2]: 0.119
log2 fold change [3]: -0.027
log2 fold change [4]: -0.049
log2 fold change [5]: -0.056
log2 fold change [6]: 0.066
log2 fold change [7]: 0.007
log2 fold change [8]: -0.055
log2 fold change [9]: 0.059
log2 fold change [10]: 0.138
log2 fold change [11]: -0.027
log2 fold change [12]: 0
log2 fold change [13]: -0.045
log2 fold change [14]: 0.06
log2 fold change [15]: -0.037
log2 fold change [16]: 0.382 (active)
log2 fold change [17]: 0
log2 fold change [18]: -0.07
log2 fold change [19]: -0.024
log2 fold change [20]: -0.05

SMAP2 (UniProt Q8WU79)
UniProt Q8WU79, sequence (Q8WU79 whole entry, looked up): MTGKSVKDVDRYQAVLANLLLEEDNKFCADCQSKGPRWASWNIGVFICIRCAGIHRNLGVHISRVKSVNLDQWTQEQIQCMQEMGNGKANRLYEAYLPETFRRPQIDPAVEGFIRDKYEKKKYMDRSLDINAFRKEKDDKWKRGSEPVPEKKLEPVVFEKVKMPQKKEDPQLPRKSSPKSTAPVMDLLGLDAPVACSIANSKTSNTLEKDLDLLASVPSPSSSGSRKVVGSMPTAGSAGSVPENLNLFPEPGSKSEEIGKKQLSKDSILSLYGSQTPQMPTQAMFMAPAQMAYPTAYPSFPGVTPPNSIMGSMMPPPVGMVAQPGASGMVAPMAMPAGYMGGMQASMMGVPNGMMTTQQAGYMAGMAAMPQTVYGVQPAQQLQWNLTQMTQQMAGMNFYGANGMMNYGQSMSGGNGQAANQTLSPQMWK
log2 fold change [1]: 0.04
log2 fold change [2]: -0.027
log2 fold change [3]: 0.039
log2 fold change [4]: 0.048
log2 fold change [5]: -0.039
log2 fold change [6]: 0.02
log2 fold change [7]: 0.137
log2 fold change [8]: 0.015
log2 fold change [9]: -0.025
log2 fold change [10]: 0.004
log2 fold change [11]: -0.033
log2 fold change [12]: -0.063
log2 fold change [13]: 0.016
log2 fold change [14]: -0.054
log2 fold change [15]: 0.029
log2 fold change [16]: 0.058
log2 fold change [17]: 0.055
log2 fold change [18]: 0.043
log2 fold change [19]: 0.04
log2 fold change [20]: 0.052

SUN2 (UniProt Q9UH99)
UniProt Q9UH99, sequence (Q9UH99 whole entry, looked up): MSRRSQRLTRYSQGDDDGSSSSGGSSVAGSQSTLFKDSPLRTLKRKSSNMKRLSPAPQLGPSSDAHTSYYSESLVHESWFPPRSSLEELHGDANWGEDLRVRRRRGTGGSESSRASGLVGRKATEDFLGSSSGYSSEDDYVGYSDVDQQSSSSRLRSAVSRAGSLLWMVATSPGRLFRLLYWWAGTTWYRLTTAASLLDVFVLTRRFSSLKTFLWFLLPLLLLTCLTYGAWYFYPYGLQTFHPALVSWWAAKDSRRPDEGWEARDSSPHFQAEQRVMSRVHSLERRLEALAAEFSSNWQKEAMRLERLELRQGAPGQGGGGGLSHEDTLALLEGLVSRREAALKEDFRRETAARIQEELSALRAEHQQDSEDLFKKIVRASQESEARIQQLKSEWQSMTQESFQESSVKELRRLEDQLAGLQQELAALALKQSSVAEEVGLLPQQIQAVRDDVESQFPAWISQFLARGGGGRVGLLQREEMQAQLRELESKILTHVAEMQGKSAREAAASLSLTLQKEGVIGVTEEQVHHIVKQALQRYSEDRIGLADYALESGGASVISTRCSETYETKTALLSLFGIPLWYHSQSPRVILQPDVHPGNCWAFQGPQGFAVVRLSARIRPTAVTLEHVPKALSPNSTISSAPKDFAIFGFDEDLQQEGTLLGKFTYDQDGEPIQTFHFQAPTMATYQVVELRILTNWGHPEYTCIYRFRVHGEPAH
log2 fold change [1]: -0.04
log2 fold change [2]: 0.056
log2 fold change [3]: -0.044
log2 fold change [4]: 0.072
log2 fold change [5]: -0.119
log2 fold change [6]: -0.211 (active)
log2 fold change [7]: 0.041
log2 fold change [8]: 0.027
log2 fold change [9]: 0.043
log2 fold change [10]: -0.117
log2 fold change [11]: 0.023
log2 fold change [12]: 0.001
log2 fold change [13]: -0.017
log2 fold change [14]: -0.025
log2 fold change [15]: 0.005
log2 fold change [16]: -0.026
log2 fold change [17]: 0.015
log2 fold change [18]: 0.013
log2 fold change [19]: 0.005
log2 fold change [20]: -0.012

SPAG9 (UniProt O60271)
UniProt O60271, sequence (O60271 whole entry, looked up): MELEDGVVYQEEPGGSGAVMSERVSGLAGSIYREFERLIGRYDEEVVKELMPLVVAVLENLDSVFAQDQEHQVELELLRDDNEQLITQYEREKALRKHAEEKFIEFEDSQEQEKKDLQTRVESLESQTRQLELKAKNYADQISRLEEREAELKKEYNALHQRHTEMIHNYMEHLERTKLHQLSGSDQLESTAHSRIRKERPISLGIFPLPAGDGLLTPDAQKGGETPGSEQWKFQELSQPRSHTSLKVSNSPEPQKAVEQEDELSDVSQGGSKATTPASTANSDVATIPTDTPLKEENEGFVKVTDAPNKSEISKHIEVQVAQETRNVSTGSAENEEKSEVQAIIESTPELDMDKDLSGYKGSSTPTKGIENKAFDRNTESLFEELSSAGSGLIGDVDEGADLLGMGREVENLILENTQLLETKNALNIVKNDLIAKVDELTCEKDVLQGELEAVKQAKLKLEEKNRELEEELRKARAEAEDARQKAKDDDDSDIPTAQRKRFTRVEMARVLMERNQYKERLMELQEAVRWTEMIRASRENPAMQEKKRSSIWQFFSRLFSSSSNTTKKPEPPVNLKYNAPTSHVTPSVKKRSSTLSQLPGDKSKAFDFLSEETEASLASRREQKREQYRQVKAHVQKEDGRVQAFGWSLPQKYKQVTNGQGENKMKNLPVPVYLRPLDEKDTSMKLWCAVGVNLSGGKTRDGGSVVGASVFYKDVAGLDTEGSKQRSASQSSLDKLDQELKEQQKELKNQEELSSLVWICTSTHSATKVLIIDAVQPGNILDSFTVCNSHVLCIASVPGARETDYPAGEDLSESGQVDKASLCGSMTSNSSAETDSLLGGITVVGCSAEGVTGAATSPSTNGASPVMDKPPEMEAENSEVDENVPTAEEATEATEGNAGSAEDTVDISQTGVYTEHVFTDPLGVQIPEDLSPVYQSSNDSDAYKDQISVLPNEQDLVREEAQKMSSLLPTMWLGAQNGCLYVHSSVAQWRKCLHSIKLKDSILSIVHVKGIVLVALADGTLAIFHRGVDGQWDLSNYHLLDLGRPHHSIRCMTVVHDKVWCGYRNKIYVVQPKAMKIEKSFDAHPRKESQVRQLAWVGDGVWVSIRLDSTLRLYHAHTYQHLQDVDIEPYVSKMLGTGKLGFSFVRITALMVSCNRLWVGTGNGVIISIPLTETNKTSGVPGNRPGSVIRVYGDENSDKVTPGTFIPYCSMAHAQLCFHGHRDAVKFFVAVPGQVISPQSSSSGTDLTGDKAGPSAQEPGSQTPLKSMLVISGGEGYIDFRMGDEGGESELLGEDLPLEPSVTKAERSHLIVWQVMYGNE
log2 fold change [1]: -0.003
log2 fold change [2]: -0.003
log2 fold change [3]: 0.022
log2 fold change [4]: 0
log2 fold change [5]: -0.045
log2 fold change [6]: -0.219 (active)
log2 fold change [7]: 0.016
log2 fold change [8]: 0.028
log2 fold change [9]: 0.011
log2 fold change [10]: -0.004
log2 fold change [11]: 0.023
log2 fold change [12]: -0.045
log2 fold change [13]: 0.002
log2 fold change [14]: 0.004
log2 fold change [15]: 0.039
log2 fold change [16]: 0.028
log2 fold change [17]: 0.053
log2 fold change [18]: 0.014
log2 fold change [19]: 0.06
log2 fold change [20]: 0.037

STARD3 (UniProt Q14849)
UniProt Q14849, sequence (Q14849 whole entry, looked up): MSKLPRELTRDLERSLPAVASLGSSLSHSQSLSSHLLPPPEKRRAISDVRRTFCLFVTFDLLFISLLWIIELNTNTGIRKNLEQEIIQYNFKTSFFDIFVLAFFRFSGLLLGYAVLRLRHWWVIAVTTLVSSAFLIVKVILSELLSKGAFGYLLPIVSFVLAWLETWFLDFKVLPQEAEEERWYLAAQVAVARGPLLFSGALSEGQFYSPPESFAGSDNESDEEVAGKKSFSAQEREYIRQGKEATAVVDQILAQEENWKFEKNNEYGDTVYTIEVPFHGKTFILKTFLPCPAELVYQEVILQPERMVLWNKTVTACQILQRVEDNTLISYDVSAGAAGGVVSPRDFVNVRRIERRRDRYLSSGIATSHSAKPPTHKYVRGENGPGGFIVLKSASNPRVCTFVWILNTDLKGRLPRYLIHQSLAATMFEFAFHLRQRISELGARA
log2 fold change [1]: -0.075
log2 fold change [2]: 0.23
log2 fold change [3]: -0.033
log2 fold change [4]: 0.033
log2 fold change [5]: -0.075
log2 fold change [6]: -0.429 (active)
log2 fold change [7]: 0.122
log2 fold change [8]: 0
log2 fold change [9]: 0.222
log2 fold change [10]: -0.044
log2 fold change [11]: 0.103
log2 fold change [12]: 0.075
log2 fold change [13]: -0.027
log2 fold change [14]: 0.036
log2 fold change [15]: -0.048
log2 fold change [16]: 0.052
log2 fold change [17]: -0.059
log2 fold change [18]: 0
log2 fold change [19]: 0.011
log2 fold change [20]: 0.016

SP3 (UniProt Q02447)
UniProt Q02447, sequence (Q02447 whole entry, looked up): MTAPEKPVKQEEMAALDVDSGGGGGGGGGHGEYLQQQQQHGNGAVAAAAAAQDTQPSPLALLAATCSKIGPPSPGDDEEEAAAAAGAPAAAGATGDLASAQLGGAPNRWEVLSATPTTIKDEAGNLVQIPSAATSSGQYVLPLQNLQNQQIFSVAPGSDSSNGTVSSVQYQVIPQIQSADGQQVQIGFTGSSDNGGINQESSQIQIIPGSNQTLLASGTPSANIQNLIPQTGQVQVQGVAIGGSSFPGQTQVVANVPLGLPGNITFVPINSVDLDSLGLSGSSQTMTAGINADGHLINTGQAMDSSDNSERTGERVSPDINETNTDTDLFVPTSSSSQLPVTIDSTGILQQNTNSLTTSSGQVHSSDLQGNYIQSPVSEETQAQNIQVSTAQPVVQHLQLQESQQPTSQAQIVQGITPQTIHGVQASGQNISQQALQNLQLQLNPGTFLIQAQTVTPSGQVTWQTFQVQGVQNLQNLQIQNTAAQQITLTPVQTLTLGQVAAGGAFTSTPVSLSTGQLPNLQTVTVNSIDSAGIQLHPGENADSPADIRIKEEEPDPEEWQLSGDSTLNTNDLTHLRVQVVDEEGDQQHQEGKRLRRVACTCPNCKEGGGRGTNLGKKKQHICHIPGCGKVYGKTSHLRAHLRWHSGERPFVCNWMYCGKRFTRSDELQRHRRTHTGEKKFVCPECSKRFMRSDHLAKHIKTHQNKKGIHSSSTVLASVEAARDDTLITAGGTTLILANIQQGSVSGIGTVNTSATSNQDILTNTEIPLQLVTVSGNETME
log2 fold change [1]: -0.129
log2 fold change [2]: 0.003
log2 fold change [3]: -0.007
log2 fold change [4]: 0
log2 fold change [5]: 0.022
log2 fold change [6]: -0.006
log2 fold change [7]: 0.054
log2 fold change [8]: 0.026
log2 fold change [9]: 0.114
log2 fold change [10]: 0.607 (active)
log2 fold change [11]: -0.008
log2 fold change [12]: -0.126
log2 fold change [13]: -0.041
log2 fold change [14]: -0.058
log2 fold change [15]: -0.003
log2 fold change [16]: -0.038
log2 fold change [17]: 0.012
log2 fold change [18]: -0.052
log2 fold change [19]: -0.219
log2 fold change [20]: 0.011

SNRNP27 (UniProt Q8WVK2)
UniProt Q8WVK2, sequence (Q8WVK2 whole entry, looked up): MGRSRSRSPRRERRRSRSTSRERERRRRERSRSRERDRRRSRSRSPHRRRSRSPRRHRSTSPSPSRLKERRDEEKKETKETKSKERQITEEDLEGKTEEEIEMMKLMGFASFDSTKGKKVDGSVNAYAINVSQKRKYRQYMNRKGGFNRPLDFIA
log2 fold change [1]: 0.033
log2 fold change [2]: 0.002
log2 fold change [3]: -0.03
log2 fold change [4]: -0.118
log2 fold change [5]: 0.018
log2 fold change [6]: 0.035
log2 fold change [7]: 0.054
log2 fold change [8]: -0.04
log2 fold change [9]: 0.082
log2 fold change [10]: -0.043
log2 fold change [11]: -0.015
log2 fold change [12]: -0.006
log2 fold change [13]: -0.008
log2 fold change [14]: 0.007
log2 fold change [15]: -0.02
log2 fold change [16]: -0.031
log2 fold change [17]: -0.021
log2 fold change [18]: -0.361
log2 fold change [19]: -0.032
log2 fold change [20]: -0.039

SRSF7 (UniProt Q16629)
UniProt Q16629, sequence (Q16629 whole entry, looked up): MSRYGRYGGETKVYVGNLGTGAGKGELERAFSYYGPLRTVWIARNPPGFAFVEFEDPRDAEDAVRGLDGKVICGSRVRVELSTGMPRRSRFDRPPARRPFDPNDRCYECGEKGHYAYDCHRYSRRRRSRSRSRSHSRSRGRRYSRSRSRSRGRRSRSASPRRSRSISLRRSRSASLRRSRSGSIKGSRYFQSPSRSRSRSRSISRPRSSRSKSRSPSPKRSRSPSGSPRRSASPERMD
log2 fold change [1]: -0.112
log2 fold change [2]: 0.128
log2 fold change [3]: -0.288
log2 fold change [4]: 0.098
log2 fold change [5]: 0.24
log2 fold change [6]: 0.032
log2 fold change [7]: 0.084
log2 fold change [8]: 0.128
log2 fold change [9]: 0.053
log2 fold change [10]: -0.266
log2 fold change [11]: 0
log2 fold change [12]: 0.025
log2 fold change [13]: -0.115
log2 fold change [14]: -0.112
log2 fold change [15]: 0.193
log2 fold change [16]: -0.043
log2 fold change [17]: -0.088
log2 fold change [18]: 0.114
log2 fold change [19]: 0.059
log2 fold change [20]: -0.105
